Records with an inconclusive call do not appear. Some compounds were tested as several samples or in several runs, with calls that do not always agree. Active and inactive are the calls of the source. Unless noted, calls follow the shape of the full dose curve.

Assay [1] in a line: qHTS assay to identify small molecule agonists of the vitamin D receptor (VDR) signaling pathway - cell viability counter screen (AID 743224; active = well fitted curve in the direction sought with a large enough effect in the repeat runs; an effect the other way counts as inactive or inconclusive; also: series mostly up to about 63 µM; nearly all actives have a fitted effect of over 50% in size). Summed up: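 VDR-bla cell line, quantitative HTS format; 16 h compound incubation (37C, 5% CO2); ATP-based CellTiter-Glo luminescence measured in the reporter assay wells.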
A general note: qHTS replaces the single test concentration by a dilution series.

The nature of assay [2]: qHTS assay to identify small molecule antagonists of the vitamin D receptor (VDR) signaling pathway - cell viability counter screen (AID 743225; active = well fitted curve in the direction sought with a large enough effect in the repeat runs; an effect the other way counts as inactive or inconclusive; also: nearly all actives have a fitted effect of over 50% in size). Summed up: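 Cytotoxicity toward the VDR-bla HEK 293T line was scored by ATP-based CellTiter-Glo luminescence, read in the wells already used for the beta-lactamase readout after 16 h compound treatment under 3 nM 1-alpha,25-dihydroxyvitamin D3 stimulation.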

Assay [3] in a line: qHTS assay to identify small molecule agonists of the NFkB signaling pathway (AID 1159509; active = well fitted curve in the direction sought with a large enough effect in the signal ratio in the repeat runs, not every such curve was filed as active; the % refers to the signal ratio; also: series mostly up to about 61 µM). Summed up: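 NFkB-bla ME-180 cells with a beta-lactamase reporter under an NF-kB response element were plated overnight, treated with compounds in DMSO for 5 hr at 37 C, then loaded with FRET substrate for 1.5 hr at room temperature.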
Assay [4] in a line: qHTS assay to identify small molecule agonists of the NFkB signaling pathway - cell viability counter screen (AID 1159515). Also: series mostly up to about 61 µM; nearly all actives have a fitted effect of over 55% in size. The method, boiled down: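 Viability in NFkB-bla ME-180 cells was measured by CellTiter-Glo luminescence, 30 min room temperature, in wells already treated 5 hr with compounds and read for reporter FRET.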
The nature of assay [5]: qHTS assay to identify small molecule agonists of the endoplasmic reticulum stress response signaling pathway (AID 1159516; active = well fitted activation curve with a large enough effect in the signal ratio in the repeat runs, not every such curve was filed as active; the % refers to the signal ratio). The method, boiled down:
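ER stress element reporter (bla) in HeLa. 1,500 cells/well, overnight attachment; 5 hr compound; 2 hr RT substrate; dual-emission fluorescence.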

Assay [6] in a line: qHTS assay to identify small molecule agonists of the endoplasmic reticulum stress response signaling pathway - cell viability counter screen (AID 1159517).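 Also: HeLa cells carrying an ER stress response element beta-lactamase reporter; series mostly up to about 61 µM; nearly all actives have a fitted effect of over 50% in size.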 The method, boiled down:
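Counter-screen wells were identical to the reporter wells. Cells were plated at 1,500 per well and dosed for 5 hr, then read for luminescence 30 min after CellTiter-Glo addition.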

A short description of assay [7]: qHTS assay to identify small molecule antagonists of the retinoid-related orphan receptor gamma (ROR-gamma) signaling pathway - cell viability counter screen (AID 1159520; active = well fitted curve in the direction sought with a large enough effect in the repeat runs; an effect the other way counts as inactive or inconclusive; also: nearly all actives have a fitted effect of over 50% in size). The method, boiled down:
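Tet-on ROR gamma CHO cells were given compounds for 2 hr, then doxycycline hyclate at 1 uM final, and incubated 16 hr at 37 C. Viability was measured as ATP content by CellTiter-Glo luminescence.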

Assay [8] deals with Nuclear receptor ROR-gamma (Homo sapiens) (UniProt P51449). Put plainly: qHTS assay to identify small molecule antagonists of the retinoid-related orphan receptor gamma (ROR-gamma) signaling pathway (AID 1159521; active = well fitted curve in the direction sought with a large enough effect in the repeat runs; an effect the other way counts as inactive or inconclusive; also: nearly all actives have a fitted effect of over 50% in size; also: potency is read from the fitted curve at half-maximal effect). Summed up:
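Readout: ONE-Glo luciferase luminescence, 30 min at room temperature. System: Tet-on RORγ CHO, RORE-LUC. Sequence: compound 2 h, doxycycline 1 uM final, 16 h at 37 C.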

The nature of assay [9]: qHTS assay to identify small molecule agonists of the AP-1 signaling pathway - cell viability counter screen (AID 1159525). Also: nearly all actives have a fitted effect of over 55% in size. The method, boiled down:
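AP-1-bla ME-180 cells in Opti-MEM with 0.5% dialyzed FBS, compound exposure 5 h at 37 C in 15-point titration. Viability read in the same wells as ATP content by CellTiter-Glo luminescence, normalised to tetra-n-octylammonium bromide and DMSO controls.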

Assay [10] can be described thus: qHTS assay to identify small molecule agonists of the AP-1 signaling pathway (AID 1159526).

`CCCCC(CC)C(=O)Cl` (centres undefined): the Potency result in [1], in assay [8] and in assay [10] was “inactive” throughout. Further, the compound was classed as inactive in assay [2], in assay [3], in [4], in assay [5], in assay [6] and in assay [7]. The call in assay [9] was inactive.

As to `C=C(C)C(=O)OCC(CC)CCCC` (centres undefined), the Potency result in assay [1] and in assay [10] was “inactive” each time. The compound was called inactive in assay [3], in assay [4], in assay [5], in assay [6], in [7] and in assay [9]. The Potency in [8] is 49.5 µM (active) and inactive.

Regarding `OCCCCO`, the Potency result in [1], in [8] and in assay [10] was “inactive” each time. In addition, the call in assay [3], in [4], in assay [5], in [6], in assay [7] and in assay [9] was inactive.

`COc1nc(NC(C)C)nc(NC(C)C)n1`: the Potency entry in assay [1], in [8] and in assay [10] was “inactive” throughout. In addition, the call in [3], in assay [4], in assay [5], in assay [6], in assay [7] and in [9] was inactive.

As to `Nc1cccc(Cl)c1`, the Potency result in assay [1], in [8] and in assay [10] was “inactive” in each case. In addition, the compound was classed as inactive in assay [3], in assay [4], in assay [5], in [6], in assay [7] and in [9].

For the compound `ClCCOCCCl`, the Potency result in assay [1], in assay [8] and in [10] was “inactive” in each case. For the same compound, the compound was called inactive in assay [3], in assay [4], in [5], in assay [6], in assay [7] and in assay [9].

`Nc1ccc([As](=O)(O)O)cc1`: the Potency result in assay [1], in assay [8] and in assay [10] was “inactive” in each case. Further, the call in assay [3], in assay [4], in assay [5], in [6], in assay [7] and in assay [9] was inactive.

On to `COC(=O)Nc1cccc(OC(=O)Nc2cccc(C)c2)c1`, for which the Potency entry in assay [1], in [8] and in [10] was “inactive” in each case. The call in assay [3], in assay [4], in assay [6], in [7] and in assay [9] was inactive.

Consider `CNC(=O)O/N=C/C(C)(C)S(C)=O` (centres undefined), for which the Potency result in assay [1], in assay [8] and in [10] was “inactive” each time. Moreover, the outcome in [2], in assay [3], in assay [4], in assay [5], in assay [6] and in [7] was inactive. Moreover, the compound was classed as inactive in [9].

Regarding `[N-]=[N+]=CC(=O)OC[C@H](N)C(=O)O`, the Potency entry in [1], in assay [8] and in assay [10] was “inactive” throughout. Moreover, the result in assay [2], in assay [3], in [4], in assay [5], in assay [6] and in assay [7] was inactive. Moreover, the compound was called inactive in [9].

For the compound `CNC(=O)O/N=C/C(C)(C)SC`, the Potency entry in assay [1], in assay [8] and in assay [10] was “inactive” in each case. Moreover, the compound was called inactive in assay [2], in assay [3], in [4], in [5], in [6] and in assay [7]. The result in assay [9] was inactive.

For `CNC(=O)O/N=C(\SC)C(=O)N(C)C`, the Potency result in assay [1], in assay [8] and in assay [10] was “inactive” in each case. The compound was called inactive in assay [2], in assay [3], in assay [4], in assay [5], in [6] and in [7]. Also, the compound was called inactive in assay [9].

As to `CCNc1nc(Cl)nc(NC(C)C)n1`, the Potency result in [1], in assay [8] and in [10] was “inactive” throughout. For the same compound, the compound was called inactive in [2], in assay [3], in [4], in [5], in assay [6] and in assay [7]. For the same compound, the compound was called inactive in [9].

Consider `CCCCCCCCCCCCCCCCCC(=O)O`, for which the Potency result in [1] and in assay [10] was “inactive” each time. For the same compound, the call in [3], in [4], in assay [5], in [6], in [7] and in assay [9] was inactive.

For `NNc1ccccc1`, the Potency result in assay [1], in assay [8] and in assay [10] was “inactive” in each case. Also, the call in assay [2], in [3], in assay [4], in assay [5], in assay [6] and in assay [7] was inactive. Besides, in [9], the compound was classed as inactive.

On to `CNC(=O)Oc1cccc2ccccc12`, for which the Potency result in assay [1], in assay [8] and in [10] was “inactive” throughout. The call in assay [2], in assay [3], in assay [4], in [5], in [6] and in [7] was inactive. For the same compound, the call in [9] was inactive.

As for `OCc1ccco1`, the Potency result in [1], in assay [8] and in assay [10] was “inactive” each time. Besides, the result in assay [3], in assay [4], in assay [6], in [7] and in assay [9] was inactive.

As for `Cc1ccc(N=C=O)cc1N=C=O`, the Potency result in assay [1], in [8] and in [10] was “inactive” throughout. For the same compound, the call in assay [2], in assay [3], in [4], in assay [5], in [6] and in assay [7] was inactive. Also, the outcome in assay [9] was inactive.

On to `Clc1cnc(Oc2ccc(Oc3ncc(Cl)cc3Cl)cc2)c(Cl)c1`, for which the Potency entry in assay [1], in assay [8] and in [10] was “inactive” each time. Also, the outcome in assay [2], in assay [3], in assay [4], in assay [5], in [6] and in [7] was inactive. In addition, the result in [9] was inactive.

In the case of `Nc1ccc(N)cc1`, the Potency result in assay [1], in assay [8] and in assay [10] was “inactive” throughout. The compound was classed as inactive in [2], in [3], in [4], in [5], in [6] and in assay [7]. The call in assay [9] was inactive.

`COS(=O)(=O)OC`: the Potency result in assay [1], in assay [8] and in [10] was “inactive” in each case. Besides, the compound was called inactive in assay [3], in [4], in assay [6], in [7] and in assay [9].

As for `COc1cc(-c2ccc(N)c(OC)c2)ccc1N`, the Potency entry in assay [1], in [8] and in assay [10] was “inactive” each time. For the same compound, the result in [3], in assay [4], in assay [6], in [7] and in [9] was inactive.

These data come from PubChem BioAssay (Tox21).
